Source: PubChem BioAssay (NCATS)
Where “and” joins values, the source holds several entries; their conditions need not be identical. Identical values can stand only once. Inconclusive results are not listed. More than one record can exist for a structure, and the calls need not agree. Calls of active or inactive are those of the source. Unless noted, calls follow the shape of the dose curve; as a rule, active = well fitted curve in the direction sought with a large enough effect; inconclusive = small, poorly fitted or top-dose-only effect, or another doubt; inactive = no such curve, though single readings can be large; an effect the other way counts as inactive or inconclusive.

Columns and labels:
[1] = qHTS for Activators of Parkin Expression: LOPAC Validation Assay (FLuc Reporter) (AID 720573;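 also: 0% = DMSO and 100% = positive control compounds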)
Summary of the method: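 Neuronal cell line stably carrying FLuc/NLuc coincidence reporter under Parkin promoter; cells plated 24 h, then compounds added in 7-point dose response for 24 h at 37 C. FLuc luminescence read; normalized to DMSO and positive control (100%).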

[2] = target: T1, Hexokinase-4 (Homo sapiens) + Glucokinase regulatory protein (Homo sapiens) (UniProt P35557+Q14397); test: qHTS assay for inhibitors of recombinant human GCK-GKRP interaction: Diaphorase-coupled assay (AID 743205)
T1 sequence (P35557 whole entry, looked up): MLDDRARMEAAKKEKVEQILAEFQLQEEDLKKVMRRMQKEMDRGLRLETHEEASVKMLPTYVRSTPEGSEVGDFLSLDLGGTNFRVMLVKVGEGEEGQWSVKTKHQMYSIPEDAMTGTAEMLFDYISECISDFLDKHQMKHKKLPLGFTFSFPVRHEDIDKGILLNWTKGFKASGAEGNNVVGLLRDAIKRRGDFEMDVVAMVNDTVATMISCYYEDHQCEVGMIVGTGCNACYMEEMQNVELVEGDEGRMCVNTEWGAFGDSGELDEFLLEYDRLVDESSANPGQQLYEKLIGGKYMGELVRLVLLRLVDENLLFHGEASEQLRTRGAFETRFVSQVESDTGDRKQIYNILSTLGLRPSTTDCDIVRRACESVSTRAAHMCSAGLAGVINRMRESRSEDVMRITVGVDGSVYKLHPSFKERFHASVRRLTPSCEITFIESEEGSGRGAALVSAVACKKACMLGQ
T1 sequence (Q14397 whole entry, looked up): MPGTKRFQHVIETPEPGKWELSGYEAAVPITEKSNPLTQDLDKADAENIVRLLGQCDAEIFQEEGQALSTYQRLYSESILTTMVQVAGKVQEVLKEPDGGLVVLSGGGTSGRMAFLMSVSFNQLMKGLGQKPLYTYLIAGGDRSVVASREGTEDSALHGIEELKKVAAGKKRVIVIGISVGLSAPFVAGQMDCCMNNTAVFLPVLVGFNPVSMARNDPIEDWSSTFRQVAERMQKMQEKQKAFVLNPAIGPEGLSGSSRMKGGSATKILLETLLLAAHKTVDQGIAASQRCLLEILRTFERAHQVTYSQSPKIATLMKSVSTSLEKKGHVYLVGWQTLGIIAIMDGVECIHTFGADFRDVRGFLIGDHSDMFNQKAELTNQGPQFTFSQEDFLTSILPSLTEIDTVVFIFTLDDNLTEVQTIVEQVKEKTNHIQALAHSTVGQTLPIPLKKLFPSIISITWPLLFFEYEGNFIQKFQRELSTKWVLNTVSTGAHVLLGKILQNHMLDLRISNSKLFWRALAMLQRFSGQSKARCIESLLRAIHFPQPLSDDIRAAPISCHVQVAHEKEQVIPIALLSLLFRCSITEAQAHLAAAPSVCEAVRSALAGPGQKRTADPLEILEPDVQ
Summary of the method: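 GST-GCK (10 nM) with FLAG-GKRP (10 nM), 5 mM glucose and 0.4 mM ATP in pH 7.6 Hepes; compounds preincubated 20 min with substrate. G6PDH/diaphorase coupling converts resazurin to resorufin, read kinetically (ex 525/em 590 nm) for 30 min.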

[3] = target: T1, Hexokinase-4 (Homo sapiens) + Glucokinase regulatory protein (Homo sapiens); test: qHTS assay for inhibitors of recombinant human GCK-GKRP interaction: ADP-Glo assay (AID 743206);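 also: plate controls were DMSO plus enzyme for no effect and no enzyme for full effect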
Summary of the method: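 Pin-transferred compounds meet a 15 nM GST-GCK/15 nM FLAG-GKRP/2 uM S6P mix (dispense concentrations). ATP is then added to 0.4 mM final with 5 mM glucose, and the reaction runs 60 min at room temperature. ADP is quantified luminescently.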

[4] = target: T1, Hexokinase-4 (Homo sapiens) + Glucokinase regulatory protein (Homo sapiens); test: qHTS assay for inhibitors of recombinant human GCK-GKRP interaction: HTRF assay (AID 743207);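 also: 0% = DMSO with GCK present and -100% = DMSO wells lacking GCK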
Summary of the method: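 GST-GCK and FLAG-GKRP (5 nM each) were combined with 2 uM S6P in pH 7.1 Hepes/MgCl2/KCl/DTT buffer, then compound and anti-FLAG XL665/anti-GST K antibodies were added. After 60 min at room temperature, HTRF 665/615 nm emission was read.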

[5] = qHTS Assay for Identifying Gametocytocidal Compounds (AID 743244); also: potency is read from the fitted curve at half-maximal effect;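 as to max response: % is scaled to controls: 0 for no effect and ±100 for the full control effect; actives lower the fluorescent signal which means gametocytes are killed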; conditions: P. falciparum 3D7 stage III-V gametocytes, alamarBlue, 72 h; max response: stronger effect = lower value
Summary of the method: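 P. falciparum 3D7 stage III–V gametocytes (20,000 cells/well) were exposed to compounds for 72 h at 37 °C, 5% CO2. AlamarBlue was then added for 24 h; decreased resorufin fluorescence (Ex 525/Em 598 nm) indicated loss of viability.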

[6] = qHTS assay for small molecule antagonists of the retinoid-related orphan receptor gamma (ROR-gamma) signaling pathway - cell viability counter screen (AID 720652; active = well fitted curve in the direction sought with a large enough effect in the repeat runs; an effect the other way counts as inactive or inconclusive;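 also: CHO reporter cells with doxycycline-induced ROR-gamma expression; series mostly up to about 92 µM; compound exposure lasted 16 hr before ATP read; % is scaled to controls: 0 for no effect and ±100 for the full control effect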)
Summary of the method: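 ATP-based viability readout in the ROR-gamma reporter CHO cells after 16 hr compound exposure under doxycycline induction.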

[7] = qHTS assay for small molecule agonists of the antioxidant response element (ARE) signaling pathway measured by Nrf2-dependant transcriptional activity - cell viability counter screen (AID 720653; active = well fitted curve in the direction sought with a large enough effect in the repeat runs; an effect the other way counts as inactive or inconclusive; also: % is scaled to controls: 0 for no effect and ±100 for the full control effect); conditions: ARE-bla HepG2 viability, CellTiter-Glo ATP luminescence, 16 h; max response: stronger effect = lower value
Summary of the method: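 ARE-bla HepG2 cells treated with compounds for 16 h at 37C; this counter screen measures viability as intracellular ATP by CellTiter-Glo luminescence after 30 min at room temperature.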

[8] = qHTS assay for cell viability of HEK293 cells (AID 743288); conditions: ATP luminescence (CellTiter-Glo), 18 h, stronger effect = lower value; also: % is scaled to controls: 0 for no effect and ±100 for the full control effect; nearly all actives have a fitted effect of over 50% in size
Summary of the method: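 After 18 h compound exposure at 37 C, parental HEK293 cells (2,000/well) are lysed with CellTiter-Glo and luminescence is read following 30 min at room temperature.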

[9] = qHTS assay for cell viability of the p53RE-bla HCT-116 cell line (AID 743292); also: % is scaled to controls: 0 for no effect and ±100 for the full control effect; nearly all actives have a fitted effect of over 55% in size
Summary of the method: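 CellSensor p53RE-bla HCT-116 cells (4,000/well) pre-incubated 5 h at 37 C, then exposed to compounds in DMSO for 16 h at 37 C. Viability read as ATP content by CellTiter-Glo luminescence after 30 min at room temperature.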

[10] = qHTS assay for small molecule agonists of the antioxidant response element (ARE) signaling pathway measured by Nrf2-dependant transcriptional activity (AID 720636; active = well fitted curve in the direction sought with a large enough effect in the repeat runs; an effect the other way counts as inactive or inconclusive; also: % of control where 0% means no effect)
Summary of the method: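 ARE-luc HepG2 cells carrying an Nrf2-responsive luciferase reporter, in medium with 1% dialyzed FBS, exposed to compound for 16 hr at 37 C, 5% CO2. Luminescence read 30 min after ONE-Glo addition.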

CN(C)CC[C@@H](c1ccc(Cl)cc1)c1ccccn1
inactive: outcome [1] | outcome [2] | outcome [3] | outcome [4] | max response [5] 25.3%
active: Potency [5] 26.4 µM

CCCCOC(=O)c1ccc(O)cc1
inactive: Potency [6] | max response [7] 4.31% and -13.4% | max response [5] 0.124% | max response [8] -12.8% and -6.18% | Potency [9]

COc1ccc2cc1Oc1cc3c(cc1OC)CC[N+](C)(C)[C@H]3Cc1ccc(cc1)Oc1c(OC)c(OC)cc3c1[C@@H](C2)[N+](C)(C)CC3
inactive: max response [5] -8.04%

CC12CCC(CC1)C(C)(C)O2
inactive: outcome [10] | Potency [6] | max response [7] 3.37% | max response [5] 7.91% | max response [8] 4.94% | Potency [9]

O=C1NS(=O)(=O)c2ccccc21
inactive: outcome [10] | max response [7] -2.82% | max response [5] 5.05% | max response [8] 0.942% | Potency [9]

CC(O)CN(CCN(CC(C)O)CC(C)O)CC(C)O (stereo unspecified)
inactive: outcome [10] | max response [7] -0.296% | max response [5] 3.97% | max response [8] -9.37% | Potency [9]

CN(C)CCC=C1c2ccccc2CCc2ccccc21
inactive: outcome [1] | outcome [2] | outcome [3] | outcome [4] | max response [8] -2.39% and -37.1% | Potency [9]

CCCCC/C(C=O)=C\c1ccccc1
inactive: max response [5] 8.31%

CC1(C)Oc2ccc(C#N)cc2[C@@H](N2CCCC2=O)[C@@H]1O
inactive: max response [5] -8.5% and 8.76%

CCCc1c(OCCCCc2nn[nH]n2)ccc(C(C)=O)c1O
inactive: outcome [10] | max response [7] 2.63% | max response [5] -10.5% | max response [8] -7.07% | Potency [9]
